Molecules are shown by their SMILES. Several values for one entry are separate records, joined by “and”; a condition that tells them apart may be missing. Equal values may be shown once. The whole screen tested about 6,400 compounds, of which about 610 (9.5%) were called active. This is one part of a sample in which actives are shown more often than they occur. Rule as the data show it: active = activity change below about -70%; inconclusive = no clear call, values can overlap the other calls; inactive = above that. The source holds several records for some structures; these can differ, active in one and inactive in another.

This test is described as follows: Toxoplasma gondii ME49Luc growth in HeLa cells, luciferase, no IFN-y, primary screen (AID 1259421). The note with it: T. gondii ME49Luc in HeLa, 72 h, stronger effect = lower value, concentration not given here.
Turning to `CCOC(=O)C(C)Oc1cccc2c(=O)n(CC(=O)Nc3ccc4c(c3)OCCO4)ccc12` (centres undefined), the activity change, negative = inhibition is 14.7% (inactive). The figure for `CN(C)CCC1(c2ccc(Cl)cc2)Cc2ccccc2C(=O)O1` (centres undefined) is 24.4% (inactive) and 4.82% (inactive).

As to `CN1CC[C@H](c2c(O)cc(O)c3c(=O)cc(-c4ccccc4Cl)oc23)[C@H](O)C1`, the activity change, negative = inhibition was -83.7% (active). Turning to `Cc1cc(NC(=O)Nc2ccc(N(C)C)cc2)c2cc(F)cc(F)c2n1`, the activity change, negative = inhibition is 31.3% (inactive). In the case of `O=C(CCCCCN1C(=O)c2cccc3cccc(c23)C1=O)NO` it was -90.6% (active); in that of `CC1(C)O[C@@H]2CC3C4CCC5=CC(=O)C=C[C@]5(C)C4[C@@H](O)C[C@]3(C)[C@]2(C(=O)CO)O1` (some centres undefined), 0.966% (inactive).

As to `CC(=O)N[C@H](Cc1c[nH]c2ccccc12)C(=O)OCc1cc(C(F)(F)F)cc(C(F)(F)F)c1`, the activity change, negative = inhibition was 6.34% (inactive). The figure for `CN[C@@H]1C(OC2[C@H](O[C@H]3[C@H](O)[C@@H](O)[C@H](N=C(N)N)[C@@H](O)[C@@H]3N=C(N)N)OC(C)[C@]2(O)CO)OC(CO)C(O)C1O` (some centres undefined) is 3.82% (inactive); for `CC(C)c1nc(N(C)S(C)(=O)=O)nc(-c2ccc(F)cc2)c1/C=C/[C@@H](O)C[C@@H](O)CC(=O)O` it is 15.1% (inactive) and -35.2% (inactive); for `COc1ccc2cc1Oc1ccc(cc1)C[C@H]1c3cc(c(OC)cc3CCN1C)Oc1c(OC)c(OC)cc3c1[C@H](C2)N(C)CC3` it is -77.3% (active) and 18.9% (inactive).

As for `C=C1C(=C/C=C2\CCC[C@]3(C)[C@@H]([C@H](C)/C=C/[C@@H](O)C4CC4)CC[C@@H]23)C[C@@H](O)C[C@@H]1O`, the activity change, negative = inhibition was 12.8% (inactive). For `C=CC(=O)Nc1cccc(Nc2nc(Nc3ccc(NC4CN(CCF)C4)cc3OC)ncc2C(F)(F)F)c1`, the activity change, negative = inhibition was -9.1% (inactive).

On to `CN1C2CC[C@@H]1CC(OC(=O)[C@H](CO)c1ccccc1)C2` (some centres undefined), for which the activity change, negative = inhibition is 5% (inactive). With `O=C(O)[C@H]1CN(C/C=C/P(=O)(O)O)CCN1`, the activity change, negative = inhibition is -6.53% (inactive). `CC[C@H](CO)Nc1nc(Nc2cccc(-c3ccccn3)c2)c2ncn(C(C)C)c2n1`: the activity change, negative = inhibition is -72.2% (active).

On to `Cc1cc(Oc2ccc3nc(COc4ccc(CC5SC(=O)NC5=O)cc4)n(C)c3c2)cc(C)c1N` (centres undefined), for which the activity change, negative = inhibition is 12.3% (inactive). In the case of `N#C/C(=C1/SCC(c2ccccc2Cl)S1)n1ccnc1` (centres undefined) it was 12.5% (inactive); in that of `OC[C@H]1O[C@H](O)C[C@@H](O)[C@@H]1O`, -36.7% (inactive); in that of `COc1cc(SC)ccc1-c1nc2ccncc2[nH]1`, -3.26% (inactive). For `Nc1[nH]nc2nc3ccccc3nc12`, the activity change, negative = inhibition is 19.2% (inactive). The figure for `C=C1C2CC[C@@]3(C)[C@H](c4ccoc4)OC(=O)C[C@]13O[C@H]1CC(=O)C(C)(C)[C@H](C(O)C(=O)OC)[C@@]21C` (some centres undefined) is -2.51% (inactive); for `Cc1c[nH]c(=O)n(CCCN2CCN(c3ccccc3OCC(F)(F)F)CC2)c1=O` it is 2.85% (inactive) and 2.68% (inactive); for `C[C@H]1COc2c(C3(N)CC3)c(F)cc3c(=O)c(C(=O)O)cn1c23` it is 14.1% (inactive). In the case of `CC1=C(CC(=O)O)c2cc(F)ccc2/C1=C\c1ccc(S(C)=O)cc1` (centres undefined) it was 13.1% (inactive) and -5% (inactive); in that of `Nc1ncn([C@H]2C[C@H](O)[C@@H](CO)O2)c(=O)n1`, 35.6% (inactive); in that of `CCCCCS(=O)(=O)CCCCCCCCCCn1c(-c2ccc(O)cc2)c(C)c2cc(O)ccc21`, -63.6% (inactive) and -77.2% (active). As to `CC(=O)NC1C(O)OC(COS(=O)(=O)O)C(OC2OC(C(=O)O)C(OC3OC(CO)C(OC4OC(C(=O)O)C(O)C(O)C4OS(=O)(=O)O)C(OS(=O)(=O)O)C3NS(=O)(=O)O)C(O)C2OS(=O)(=O)O)C1O` (centres undefined), the activity change, negative = inhibition was 9.64% (inactive). In the case of `Cc1ccccc1N=Nc1ccc(NC(=O)c2ccnn2C)c(C)c1` it was -4.39% (inactive). In the case of `O=C(O)CC(O)(CC(=O)[O][Bi]1[O]C(=O)CC(O)(CC(=O)O)C(=O)[O]1)C(=O)O` (centres undefined) it was 22.8% (inactive); in that of `COC12CC(COC(=O)c3cncc(Br)c3)CN(C)C1Cc1cn(C)c3cccc2c13` (centres undefined), 13.7% (inactive); in that of `COc1cc(CCc2cc(NC(=O)c3ccc(N4C[C@@H](C)N[C@@H](C)C4)cc3)n[nH]2)cc(OC)c1`, -81.1% (active). Consider `COc1ccc(CCCOC(Cn2ccnc2)c2ccc(OC)cc2)cc1` (centres undefined), for which the activity change, negative = inhibition is -72.3% (active). The figure for `Clc1cccc(C=NC=Nc2cccc(Cl)c2)c1` is -3.22% (inactive); for `COc1ccc(CCN(C)CCCC(C#N)(c2cc(OC)c(OC)c(OC)c2)C(C)C)cc1OC` (centres undefined) it is 41.7% (inactive). The figure for `O=C(NOCC1CC1)c1ccc(F)c(F)c1Nc1ccc(I)cc1Cl` is 11.9% (inactive). The figure for `Cc1cc(C#N)cc(C)c1Oc1nc(Nc2ccc(C#N)cc2)nc(N)c1Br` is -89.7% (active); for `CC1(C)C(=O)C=C[C@@]2(C)C1CC(=O)[C@]1(C)C2CC[C@@]2(C)[C@H](c3ccoc3)OC(=O)[C@H]3O[C@]321` (some centres undefined) it is 30.3% (inactive); for `CCC(c1ccc(O)cc1)C(CC)c1ccc(O)cc1` (centres undefined) it is 14.8% (inactive). As for `CC(O)C1C(=O)N2C(C(=O)O)=C(C3CCCO3)SC12` (centres undefined), the activity change, negative = inhibition is 5.92% (inactive). The figure for `CC(=O)O/N=C1/C(=O)N(Cc2cc(Cl)ccc2Cl)c2ccc(Cl)cc21` is -78.1% (active); for `CC(=O)NC1[C@@H](O)OC(CO)[C@@H](O)[C@H]1O` (some centres undefined) it is 16% (inactive); for `O=C1CCC(c2ccccc2)(C2CCN(Cc3ccc(I)cc3)CC2)C(=O)N1` (centres undefined) it is 11.1% (inactive).

With `CSC1SCC2C(=O)N(C)C(C(C)C)C(=O)OCC(NC(=O)c3cnc4ccccc4n3)C(=O)NC(C)C(=O)N(C)C1C(=O)N(C)C(C(C)C)C(=O)OCC(NC(=O)c1cnc3ccccc3n1)C(=O)NC(C)C(=O)N2C` (centres undefined), the activity change, negative = inhibition was -84.4% (active). In the case of `CC(=O)O[C@H]1CC[C@@]2(C)C(C[C@@H](OC(C)=O)[C@]3(C)C2CC[C@@]2(C)[C@H](c4ccoc4)OC(=O)[C@H]4O[C@]423)C1(C)C` (some centres undefined) it was -27.9% (inactive). As to `CC1(c2ccccc2)OC(C(=O)O)=CC1=O` (centres undefined), the activity change, negative = inhibition was 15.7% (inactive).

Consider `COc1ccc(CCN(C)CCc2ccc(OC)c(OC)c2)cc1OC`, for which the activity change, negative = inhibition was 7.34% (inactive) and -3.3% (inactive). For `CC(C)OC(=O)OCOP(=O)(CO[C@H](C)Cn1cnc2c(N)ncnc21)OCOC(=O)OC(C)C`, the activity change, negative = inhibition was -84% (active). Consider `CS(=O)(=O)c1ccc(-c2cnc(N)c(C(=O)Nc3ccccc3)n2)cc1`, for which the activity change, negative = inhibition was -81.9% (active). On to `COC(=O)C1=C(C)NC(C)=C(C(=O)O[C@@H]2CCCN(Cc3ccccc3)C2)[C@@H]1c1cccc([N+](=O)[O-])c1`, for which the activity change, negative = inhibition was 23.7% (inactive). As for `CC(C)n1nc(-c2cc3cc(O)ccc3[nH]2)c2c(N)ncnc21`, the activity change, negative = inhibition was -50.4% (inactive). `CC(C)C[C@H](NC(=O)[C@@H](Cc1c[nH]c2ccccc12)NC(=O)[C@H](Cc1ccc(O)cc1)NC(=O)[C@H](CO)NC(=O)[C@H](Cc1c[nH]c2ccccc12)NC(=O)[C@H](Cc1cnc[nH]1)NC(=O)[C@@H]1CCC(=O)N1)C(=O)N[C@@H](CCCN=C(N)N)C(=O)N1CCC[C@H]1C(=O)NCC(N)=O`: the activity change, negative = inhibition is -22.2% (inactive). Consider `O=C(NCCCl)N(CCCl)[NH2+][O-]`, for which the activity change, negative = inhibition was -12% (inactive). In the case of `CC1(C)C(=O)[C@@H]2C[C@@]3(O)C4=CC(=O)O[C@@H](c5ccoc5)[C@]4(C)CCC3[C@@](C)(C2=O)[C@H]1CC(=O)O` (some centres undefined) it was 0.589% (inactive). The figure for `CC(=O)[C@H]1CCC2C3CC=C4C[C@@H](O)CC[C@]4(C)C3CC[C@@]21C` (some centres undefined) is 1.09% (inactive); for `NCCNS(=O)(=O)c1cccc2c(Cl)cccc12` it is -0.625% (inactive); for `CC(=O)Nc1ccc(C(=O)Nc2ccccc2N)cc1` it is 31.2% (inactive) and 45.5% (inactive).

Take `CO[C@H]1C=CO[C@@]2(C)Oc3c(C)c(O)c4c(O)c(c5c(nc6cc(C)ccn65)c4c3C2=O)NC(=O)/C(C)=C\C=C/[C@H](C)[C@H](O)[C@@H](C)C(O)[C@@H](C)[C@H](OC(C)=O)[C@@H]1C` (some centres undefined): the activity change, negative = inhibition was 2.45% (inactive). In the case of `C#C[C@]1(OC(C)=O)CC[C@H]2[C@@H]3CCC4=C[C@@H](OC(C)=O)CC[C@@H]4[C@H]3CC[C@@]21C` it was -38.3% (inactive) and 1.4% (inactive). Consider `COc1cc2nccc(Oc3ccc(NC(=O)Nc4ccc(F)cc4F)c(F)c3)c2cc1OC`, for which the activity change, negative = inhibition was -38.1% (inactive). In the case of `CC[C@@H]1OC(=O)C[C@@H](O)[C@H](C)[C@@H](O[C@@H]2O[C@H](C)[C@@H](O)[C@H](N(C)C)[C@H]2O)[C@@H](CCN2C[C@H](C)C[C@H](C)C2)C[C@@H](C)C(=O)/C=C/C(C)=C\[C@@H]1CO[C@@H]1O[C@H](C)[C@@H](O)[C@@H](OC)[C@H]1OC` it was 17.5% (inactive); in that of `O=C1C(Cl)=C(NCCN2CCOCC2)C(=O)c2ncccc21`, -78.2% (active).

As to `Cc1ccc(/C=C2\C(=O)C3(C)CCC2C3(C)C)cc1` (centres undefined), the activity change, negative = inhibition is 2.27% (inactive). For the compound `O=C1c2ccccc2-n2c1nc1ccccc1c2=O`, the activity change, negative = inhibition was -48.4% (inactive). The figure for `CCCCCCCC/C=C/CCCCCCCC(=O)NCCO` is -10.5% (inactive); for `CC(C)c1ccc2c(c1)C(N1CCN(CCO)CC1)Cc1ccc(F)cc1S2` (centres undefined) it is -37.4% (inactive); for `C[C@]12C=CC(=O)C=C1CCC1C2C(=O)C[C@@]2(C)C1CC[C@]2(O)C(=O)CO` (some centres undefined) it is -0.495% (inactive).

Regarding `CCCCC[C@H](O)/C=C/C=C\C/C=C\C/C=C\CCCC(=O)O`, the activity change, negative = inhibition is -37.7% (inactive).

In the case of `OC(c1ccccc1)C1CCN(CCc2ccccc2)CC1` (centres undefined), the activity change, negative = inhibition is 5.4% (inactive) and 0.692% (inactive). Turning to `COc1ccc(-c2cc3c(C)nc(N)nc3n(C3CCC(OCCO)CC3)c2=O)cn1` (centres undefined), the activity change, negative = inhibition is -79.8% (active). Regarding `CN1C[C@H]2C[C@@H]1CN2c1cc2c(cc1F)c(=O)c(C(=O)O)cn2C1CC1`, the activity change, negative = inhibition is 7.36% (inactive). Regarding `Cn1cnc2cc3c(Nc4cccc(Br)c4)ncnc3cc21`, the activity change, negative = inhibition is -18.1% (inactive). In the case of `N[C@H](C(=O)O)[C@H](O)c1ccc(O)c(O)c1` it was -6.51% (inactive); in that of `COc1ccccc1N1CCN(CCCCN2C(=O)CCC2=O)CC1`, -10.5% (inactive) and 6.09% (inactive); in that of `CC(=O)O[C@@]12CO[C@@H]1C[C@H](O)[C@@]1(C)C(=O)[C@H](O)C3=C(C)[C@@H](OC(=O)[C@H](O)[C@@H](NC(=O)OC(C)(C)C)c4ccccc4)C[C@@](O)([C@@H](OC(=O)c4ccccc4)C12)C3(C)C` (some centres undefined), -80.2% (active). `O=c1c(-c2ccc(O)cc2)coc2c(C3O[C@H](CO)[C@@H](O)[C@H](O)[C@H]3O)c(O)ccc12` (some centres undefined): the activity change, negative = inhibition was -5.75% (inactive). Turning to `CCOC(=O)[C@@H](CCc1ccccc1)N[C@H](C)C(=O)N1[C@@H]2CCC[C@H]2C[C@H]1C(=O)O`, the activity change, negative = inhibition was 14.6% (inactive). On to `Cc1ccn(-c2cc(Cl)ccc2[C@@H](Oc2cc(-c3ccc(C[C@H](N)C(=O)O)cc3)nc(N)n2)C(F)(F)F)n1`, for which the activity change, negative = inhibition is 16.1% (inactive). As for `Cc1nc2sccn2c(=O)c1CCN1CCC(=C(c2ccc(F)cc2)c2ccc(F)cc2)CC1`, the activity change, negative = inhibition was -60.2% (inactive) and 18.5% (inactive).

As for `Nc1ncnc2c1ncn2[C@@H]1O[C@H](C[C@@H](N)CC[C@H](N)C(=O)O)[C@@H](O)[C@H]1O`, the activity change, negative = inhibition was -5.35% (inactive).

Values taken from PubChem BioAssay AID1259421 (Broad Institute, 2018).
